Pf Dd2 inh: qHTS Primary assay for Inhibitors of Plasmodium falciparum Dd2 growth in vitro. P. falciparum Dd2 growth, SYBR Green, 72 h. Potency, µM (top dose mostly 28.9 µM), for inactives: top-dose activity, negative = inhibition, actives largely listed as inhibitors. actives 4.3% (n = 120,000); active means well fitted inhibition curve with a large enough effect;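 further: plate controls were DMSO vehicle for no effect and reference drug for full effect; nearly all actives have a fitted effect of over 65% in size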
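Readout: SYBR Green fluorescence, 485 nm excitation, 535 nm emission, after ~16 h lysis at 37C. Before that, Dd2-infected red cells (2.5% hematocrit) grew 72 h with compound, 29 uM top final concentration.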
* = called active by the depositor; [ ] = remark or other dose. Many of the other results were omitted from the sample, so hits are more common in it than they were. Potency means the concentration at half of the fitted maximal effect.

How did C1CNCC(Cc2nc(C3CCOCC3)no2)C1 (stereo not drawn) do in these assays?
Pf Dd2 inh: 11%

What do the screens show for `Cc1ccc2nc(N3CCN(C(=O)C4CC4)CC3)sc2c1`?
Pf Dd2 inh: 33%

Results for O=C([C@@H]1C[C@H](Oc2ccccc2)CN1C(=O)CC1CCCC1)N1CCOCC1 ?
Pf Dd2 inh: 9%

What do the screens show for `Cc1nc(CN2CC3(CCN(C)C3)c3cc(C(=O)NCCc4ccccc4)ccc32)cs1` (stereo not drawn)?
Pf Dd2 inh: 11µM*

Results for COc1cccc(N2C(=O)NC(=NC3CCCCC3)C23CCCN(Cc2ccc(N(C)C)cc2)C3)c1 (stereo not drawn) ?
Pf Dd2 inh: 11µM*

Results for COc1cccc(-c2cnc([C@@H]3COCCN3Cc3ccccc3)[nH]2)c1 ?
Pf Dd2 inh: 11µM*

What do the screens show for `C#CCNC(=O)C[C@@H]1O[C@H](CNC(=O)c2cccc(F)c2)[C@@H](O)[C@H]1O`?
Pf Dd2 inh: 1%[44.1 µM]

What do the screens show for `O=C1NC2(CCN(Cc3ccccc3)C2)COc2ccccc21` (stereo not drawn)?
Pf Dd2 inh: 10µM*

Results for Cn1c(=O)c2c(-c3ccccc3Br)n(CCc3ccccc3)cc2n(C)c1=O ?
Pf Dd2 inh: -20%

How did COc1ccc(C(=O)N2CC(c3nnc(-c4ccncc4)o3)C3(CCOCC3)C2)cc1F (stereo not drawn) do in these assays?
Pf Dd2 inh: inactive

What do the screens show for `CC[C@H]1CN(S(=O)(=O)c2c(C)noc2C)CC[C@H]1CC(=O)Nc1nccs1`?
Pf Dd2 inh: -21%[44.1 µM]

How did CC1(C)[C@H](Cc2cc(COc3ccccc3)on2)C[C@@H]1NC1CCC1 do in these assays?
Pf Dd2 inh: 11µM*

How did COc1ccc(-c2noc(CN3CCCCC3c3cccc(F)c3)n2)c(OC)c1OC (stereo not drawn) do in these assays?
Pf Dd2 inh: -19%

What do the screens show for `Cc1[nH]cnc1-c1nccn1Cc1nnnn1-c1ccccc1`?
Pf Dd2 inh: 27%

Results for COCC(=O)N1CCN2C(=O)c3cc(-c4ccc5c(c4)OCO5)ccc3NC(=O)[C@H]2C1 ?
Pf Dd2 inh: inactive

What do the screens show for `Cc1cc(CN2CCC3(CC2)CCN(C(=O)c2ccccn2)CC3CO)on1` (stereo not drawn)?
Pf Dd2 inh: -10%

How did COC1CCC12CCN(C(=O)c1sc(C)nc1C)CC2 (stereo not drawn) do in these assays?
Pf Dd2 inh: 18%

How did CCn1nccc1C(=O)N1CCC(Cc2noc(C3CCOCC3)n2)C1 (stereo not drawn) do in these assays?
Pf Dd2 inh: 8%

Results for CCc1cccc(NC(=O)Cn2c(=O)n(CC3CCC(C(=O)NCCc4ccccc4)CC3)c(=O)c3ccccc32)c1 (stereo not drawn) ?
Pf Dd2 inh: 3.5µM*

How did O=C(c1ccccc1F)N1CCC(N2CC3CCCN3C2=O)CC1 (stereo not drawn) do in these assays?
Pf Dd2 inh: 13%[44.1 µM]

How did Cc1ccc(NC(=O)Cn2cc(S(=O)(=O)Cc3cccc(Cl)c3)c3ccccc32)cc1C do in these assays?
Pf Dd2 inh: 2%

How did O=C([C@@H]1C[C@H](Oc2ccccc2)CN1C(=O)c1ccn[nH]1)N1CCOCC1 do in these assays?
Pf Dd2 inh: 4%

How did Cc1ccc(N2C[C@]34C=C[C@H](O3)C(C(=O)N(C)CCc3cn[nH]c3)C4C2=O)cc1C (stereo partly drawn) do in these assays?
Pf Dd2 inh: 3%

How did COc1ccc(OCC(=O)N2CCN(C(=O)c3cc(OC)c(OC)c(OC)c3)CC2)cc1 do in these assays?
Pf Dd2 inh: 17%

How did O=C(CN1C(=O)NC2(CCCCC2)C1=O)Nc1ccccc1 do in these assays?
Pf Dd2 inh: 17%

How did COc1ccc(C(=O)N2CCC3(CC2)NC(=O)N(c2cccc(F)c2)N3)cc1 do in these assays?
Pf Dd2 inh: 11µM*

What do the screens show for `COCCN1CC(CNC(=O)c2cc(Cl)c(C)c(Cl)c2)CC1=O` (stereo not drawn)?
Pf Dd2 inh: -12%

What do the screens show for `CC1CCCN(Cc2cn3c(-c4cccc(Br)c4)nnc3s2)C1` (stereo not drawn)?
Pf Dd2 inh: 22%

How did COc1ccccc1OCCNC(=O)CN1CC2CC(C1)[C@H]1CCCC(=O)N1C2 (stereo partly drawn) do in these assays?
Pf Dd2 inh: inactive

Results for COC[C@@H]1CN(C(=O)COc2ccc(Cl)cc2)C[C@H]1C(N)=O ?
Pf Dd2 inh: -1%

Results for CCN(CC)C(=O)c1sc2c(c1C)c(=O)n(CCc1ccccc1)c(=O)n2Cc1cccc(Cl)c1 ?
Pf Dd2 inh: -18%

How did O=C(c1ccc(Br)s1)N(Cc1cccnc1)c1nc2ccc(F)cc2s1 do in these assays?
Pf Dd2 inh: 2.5µM*

What do the screens show for `Cc1cccc(-n2nc(C)c(CCC(=O)N(C)C(C)C)c2Oc2ccc(F)cc2F)c1`?
Pf Dd2 inh: -6%

What do the screens show for `CCN(CC)C(=O)[C@@H]1CCC[C@@H](NCc2ccc(OC)cc2)CN(C)C(=O)C1`?
Pf Dd2 inh: 7%[44.1 µM]

How did COc1ccc(N2C(=O)C3(CCCCC3)C2C(=O)NCCCN2CCCC2)cc1 (stereo not drawn) do in these assays?
Pf Dd2 inh: 4.5µM*

Results for O=S(=O)(c1ccc(-c2csc(=Nc3ccc(OC(F)(F)Cl)cc3)n2CCCO)cc1)N1CCCC1 ?
Pf Dd2 inh: 11µM*

What do the screens show for `CCOc1ccc(C(=O)Nc2ccc3nc(N(CC)CC)cc(C)c3c2)cc1`?
Pf Dd2 inh: -8%

How did O=C(c1ccc(F)c(Cl)c1)N1CCCC2(C1)NC(=O)N(Cc1ccccc1)C2=O (stereo not drawn) do in these assays?
Pf Dd2 inh: -24%

What do the screens show for `COc1ccc(-n2c(/C=C\c3ccccc3F)nc3ccccc3c2=O)cc1OC`?
Pf Dd2 inh: inactive

Results for COc1cccc(CCc2ccccc2C(=O)N2CC[C@](C)(O)[C@H](C)C2)c1 ?
Pf Dd2 inh: -12%

Results for N#Cc1ccc(CN2CC3(Cc4ccccc4C(=O)N3)C2)cc1 ?
Pf Dd2 inh: -5%

Results for CCCn1c(C)c(CC(=O)N2CCOCC2)c2c1CC(C)(C)CC2=O ?
Pf Dd2 inh: -8%

Results for COc1ccc(C2(C(=O)N3CCC4(CC3)N(C)C(=O)CS4(=O)=O)CC2)cc1 ?
Pf Dd2 inh: -10%

How did COc1ccc(C2NC(=O)NC(C)=C2C(=O)Nc2ccccc2)cc1OC (stereo not drawn) do in these assays?
Pf Dd2 inh: -23%

How did Cc1cc(C)cc(NC(=S)N[C@H]2CO[C@H]3[C@@H]2OC[C@@H]3n2nnnc2Oc2cccc(N(C)C)c2)c1 do in these assays?
Pf Dd2 inh: -6%

Results for CCC(NC(=O)c1ccc2nc(-c3ccc(F)cc3)cn2c1)c1ncc(C)[nH]1 (stereo not drawn) ?
Pf Dd2 inh: 7.9µM*

What do the screens show for `CC(C)(C)CC(=O)N1CCN2C(=O)c3cc(-c4ccc(Cl)cc4)ccc3NC(=O)[C@H]2C1`?
Pf Dd2 inh: -22%

What do the screens show for `COc1nccc(N2CCC(CC(=O)NCc3ccccc3F)CC2)n1`?
Pf Dd2 inh: -24%

Results for O=C1NCCCCCCN(Cc2ccncc2)[C@@H]2CN(C3CCC3)CC[C@H]12 ?
Pf Dd2 inh: 13%

Results for CCn1c2ccccc2c2nnc(N3CCN(c4cccc(Cl)c4)CC3)nc21 ?
Pf Dd2 inh: -4%

Results for Cc1noc(C)c1CN1CCC(NC(=O)C2CCC2)CC1 ?
Pf Dd2 inh: 21%

What do the screens show for `O=C(c1nc(-c2ccc(F)cc2)c2cnccn12)N1CCN(c2ncccn2)CC1`?
Pf Dd2 inh: inactive

How did CC(C)c1nnc(C2CN(C(=O)c3ccc(F)cc3)CC23CCOCC3)o1 (stereo not drawn) do in these assays?
Pf Dd2 inh: -2%

What do the screens show for `CC(C)NC(=O)C1CCc2nnc(-c3ccc(Cl)nc3)n21` (stereo not drawn)?
Pf Dd2 inh: 14%

Results for COCCn1c2c(c(=O)n1-c1ccccc1)CCN(C(=O)c1cc3ccccc3[nH]1)C2 ?
Pf Dd2 inh: -20%[44.1 µM]

How did COCC(=O)NC[C@H]1CCN(Cc2sccc2C)C[C@H]1N(C)C do in these assays?
Pf Dd2 inh: inactive

Results for CCc1noc([C@@H]2CC(F)(F)CN2C(=O)c2ccncc2F)n1 ?
Pf Dd2 inh: 24%

Assay outcomes deposited in PubChem by National Center for Advancing Translational Sciences (NCATS).
